A short description of assay [1]: ATG_TAL_CIS: Attagene CIS-FACTORIAL HepG2 Assay for human TAL Basal Promoter (AID 2282966).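 Further: background control endpoint measuring basal TAL promoter reporter mRNA not a specific factor.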 The following applies: HepG2 Attagene cis-factorial TAL promoter reporter; actives raise or lower the signal. The procedure, abridged:
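After 24 hours of chemical exposure, transfected HepG2 cells yielded RNA that was converted to 6-FAM-labelled, HpaI-digested reporter fragments for capillary electrophoresis. Values derive from bidirectional fitting against DMSO controls.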

Assay [2] is described as follows: ATG_TGFb_CIS: Attagene CIS-FACTORIAL HepG2 Assay for human Transforming Growth Factor (TGF) (AID 2282967). The following applies: HepG2 Attagene CIS TGFb reporter, mRNA transcription; actives raise or lower the signal. The procedure, abridged:
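HepG2 cells transiently transfected with cis-promoter-driven multiple reporter units measure endogenous TF activity; reporter mRNA quantified at 24 h by RT-PCR, FAM labeling, HpaI digestion and capillary electrophoresis. Bidirectional fit vs DMSO.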

Assay [3] is described as follows: ATG_VDRE_CIS: Attagene CIS-FACTORIAL HepG2 Assay for human Vitamin D Receptor Element (VDRE) (AID 2282968). The following applies: HepG2 VDRE cis-reporter transcription, actives raise or lower the signal. The procedure, abridged:
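Readout is VDRE-driven reporter mRNA reflecting endogenous factor activity in human HepG2 cells, sampled 24 h post-dose. Quantification used labelled RT-PCR products separated by capillary electrophoresis; bidirectional analysis relative to DMSO.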

Assay [4] concerns the target X-box-binding protein 1 (Homo sapiens) (UniProt P17861). Description: ATG_Xbp1_CIS: Attagene CIS-FACTORIAL HepG2 Assay for human X-box Binding Protein 1 (XBP1) (AID 2282972). The following applies: HepG2 XBP1 cis-element reporter, Attagene multiplex; actives raise or lower the signal. The procedure, abridged: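 Read-out: fluorescent reporter mRNA fragments resolved by capillary electrophoresis after RT-PCR. Human HepG2 liver cells carried transfected cis-promoter reporter units and were exposed to chemicals for 24 hours. Gain or loss of signal fitted relative to DMSO baseline.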

Assay [5] in a line: ATG_M_06_TRANS: Attagene TRANS-FACTORIAL HepG2 Assay for M06 Transcription Factor (Internal Marker) (AID 2282983; active means hit-call score of the fitted dose curve at least 0.9, where 1 is the maximum;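 further: reporter transcript level by RT-PCR then capillary electrophoresis fluorescence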). The following applies: HepG2 Attagene TRANS M06 internal marker reporter. The procedure, abridged:
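Background control endpoint: reporter mRNA from transiently transfected HepG2 after 24 h dosing, detected by RT-PCR with capillary electrophoresis fluorescence. Analysed for gain versus DMSO.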

The target of assay [6] is Nuclear receptor subfamily 4 group A member 2 (Homo sapiens) (UniProt P43354). As to the kind of experiment: ATG_NURR1_TRANS: Attagene TRANS-FACTORIAL HepG2 Assay for human Nuclear Receptor Related Protein 1 (NURR1) (AID 2282985; active means hit-call score of the fitted dose curve at least 0.9, where 1 is the maximum). The following applies: HepG2 Attagene TRANS reporter, mRNA readout. The procedure, abridged:
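Reporter transcript induction, measured by RT-PCR with fluorescent labelling, HpaI digestion and capillary electrophoresis, after 24 hr dosing of human HepG2 cells transiently expressing an exogenous NR-Gal4 fusion with GAL4-UAS-driven reporters; DMSO as baseline.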

Assay [7] addresses Transcriptional activator Myb (Homo sapiens) (UniProt P10242). As to the kind of experiment: ATG_Myb_CIS: Attagene CIS-FACTORIAL HepG2 Assay for human Myeloblastosis (Myb) Proto-Oncogene Transcription Factor (AID 2282986). The following applies: HepG2 Attagene CIS-FACTORIAL Myb reporter transcription; actives raise or lower the signal. The procedure, abridged: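 Transiently transfected HepG2 cells carrying a multiplexed cis-promoter reporter set report endogenous Myb activity after 24 h compound exposure. Reporter mRNA is read by RT-PCR with capillary electrophoresis of fluorescent products, fitted bidirectionally against DMSO.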

Assay [8] concerns the target Nuclear respiratory factor 1 (Homo sapiens) (UniProt Q16656). Description: ATG_NRF1_CIS: Attagene CIS-FACTORIAL HepG2 Assay for human Nuclear Respiratory Factor 1 (NRF1) Orphan Gene (AID 2282987). The following applies: HepG2 NRF1 cis-element reporter, Attagene multiplex; actives raise or lower the signal. The procedure, abridged:
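HepG2 cells transiently transfected with multiple cis-regulated reporter units, exposed 24 h. Reporter mRNAs measured by RT-PCR, fluorescent labelling, HpaI digestion and capillary electrophoresis; bidirectional fitting against DMSO.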

Assay [9] concerns the target Hepatocyte nuclear factor 4-alpha (Homo sapiens) (UniProt P41235). As to the kind of experiment: ATG_HNF4a_TRANS: Attagene TRANS-FACTORIAL HepG2 Assay for human Hepatocyte Nuclear Factor 4 alpha (HNF4a) (AID 2282982; active means hit-call score of the fitted dose curve at least 0.9, where 1 is the maximum). The following applies: HepG2 HNF4a transactivation reporter, mRNA readout. The procedure, abridged:
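Activity of an exogenous HNF4a–Gal4 fusion scored as induced GAL4-UAS reporter transcripts after 24 h chemical exposure of transfected human HepG2 cells. Read-out via RT-PCR with 6-FAM labelling and capillary electrophoresis; rise over DMSO baseline.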

In assay [10] the target is Glucocorticoid receptor (Homo sapiens) (UniProt P04150). As to the kind of experiment: ATG_GR_TRANS: Attagene TRANS-FACTORIAL HepG2 Assay for human Glucocorticoid Receptor (GR) (AID 2282978; active means hit-call score of the fitted dose curve at least 0.9, where 1 is the maximum;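 further: activators score as hits since higher reporter transcript over DMSO is fitted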). The following applies: HepG2 Attagene TRANS GR reporter, mRNA transcription. The procedure, abridged: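 HepG2 cells transiently transfected with GAL4-UAS reporter units and exogenous GR-Gal4 chimera, dosed 24 h. Reporter mRNA by RT-PCR, FAM labeling, HpaI digest and capillary electrophoresis; gain-of-signal fit versus DMSO.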

The target in assay [11] is Bile acid receptor (Homo sapiens) (UniProt Q96RI1). Description: ATG_FXR_TRANS: Attagene TRANS-FACTORIAL HepG2 Assay for Farnesoid X Receptor (FXR) (AID 2282979; active means hit-call score of the fitted dose curve at least 0.9, where 1 is the maximum;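 further: hits raise reporter mRNA above DMSO so AC50 marks FXR activation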). The following applies: HepG2 Attagene TRANS FXR-GAL4 reporter transcription. The procedure, abridged: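 Transient transfection of HepG2 with multiplexed GAL4-UAS reporter units; exogenous FXR-GAL4 chimera. Dose 24 h → TriZol RNA → oligo(dT) RT → PCR, 6-FAM primer extension, HpaI cut → CE. Gain vs DMSO.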

Assay [12] deals with Oxysterols receptor LXR-beta (Homo sapiens) (UniProt P55055). As to the kind of experiment: ATG_LXRb_TRANS: Attagene TRANS-FACTORIAL HepG2 Assay for human Liver X Receptor beta (LXRb) (AID 2282981; active means hit-call score of the fitted dose curve at least 0.9, where 1 is the maximum). The following applies: HepG2 Attagene TRANS GAL4-LXRb reporter, mRNA. The procedure, abridged: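 After 24 h chemical treatment of transfected HepG2 cells carrying exogenous NR-Gal4 chimeras, reporter mRNA was quantified by fluorescent RT-PCR and capillary electrophoresis; activity taken as increase over DMSO controls.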

Assay [13] in a line: ATG_M_32_TRANS: Attagene TRANS-FACTORIAL HepG2 Assay for M32 Transcription Factor (Internal Marker) (AID 2282984; active means hit-call score of the fitted dose curve at least 0.9, where 1 is the maximum;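 further: transcript level of a background control reporter unit measured by RT-PCR and capillary electrophoresis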). The following applies: HepG2 Attagene TRANS M32 internal marker reporter. The procedure, abridged:
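Internal background reporter in transfected HepG2: after 24 h chemical exposure, RNA reverse-transcribed, reporter cDNA amplified, fluorescently labelled and HpaI-cut, then sized by capillary electrophoresis. Gain of signal fitted against DMSO control.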

Assay [14] addresses Estrogen-related receptor gamma (Homo sapiens) (UniProt P62508). Description: ATG_ERRg_TRANS: Attagene TRANS-FACTORIAL HepG2 Assay for human Estrogen-Related Receptor gamma (ERRg) (AID 2282977; active means hit-call score of the fitted dose curve at least 0.9, where 1 is the maximum;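 further: hits increase reporter signal over DMSO so potencies reflect activators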). The following applies: HepG2 Attagene TRANS reporter, ERRg transactivation. The procedure, abridged:
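Exogenous NR-Gal4 chimera activity measured as reporter transcript induction after 24 h in transiently transfected HepG2 cells. RNA reverse-transcribed, PCR-amplified, 6-FAM-labelled and resolved by capillary electrophoresis; increase over DMSO baseline.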

Assay [15] concerns the target Oxysterols receptor LXR-alpha (Homo sapiens) (UniProt Q13133). Description: ATG_LXRa_TRANS: Attagene TRANS-FACTORIAL HepG2 Assay for human Liver X Receptor alpha (LXRa) (AID 2282980; active means hit-call score of the fitted dose curve at least 0.9, where 1 is the maximum). The following applies: HepG2 Attagene TRANS reporter, LXRa transactivation. The procedure, abridged:
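Transfect HepG2 with GAL4-UAS multiplex reporter constructs (TRANS format, chimeric receptor-GAL4); treat 24 h; extract RNA, reverse-transcribe, PCR-amplify, FAM-label, HpaI-digest; resolve fragments by capillary electrophoresis. Upward response vs DMSO.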

Inconclusive results are not listed. Activity calls are given as the source filed them. How the source made its calls, unless noted: active means hit-call score of the fitted dose curve at least 0.9, where 1 is the maximum; inactive means score below 0.9.

Chain of Glucocorticoid receptor (Homo sapiens) (P04150 whole entry, looked up, the tested form may be a part): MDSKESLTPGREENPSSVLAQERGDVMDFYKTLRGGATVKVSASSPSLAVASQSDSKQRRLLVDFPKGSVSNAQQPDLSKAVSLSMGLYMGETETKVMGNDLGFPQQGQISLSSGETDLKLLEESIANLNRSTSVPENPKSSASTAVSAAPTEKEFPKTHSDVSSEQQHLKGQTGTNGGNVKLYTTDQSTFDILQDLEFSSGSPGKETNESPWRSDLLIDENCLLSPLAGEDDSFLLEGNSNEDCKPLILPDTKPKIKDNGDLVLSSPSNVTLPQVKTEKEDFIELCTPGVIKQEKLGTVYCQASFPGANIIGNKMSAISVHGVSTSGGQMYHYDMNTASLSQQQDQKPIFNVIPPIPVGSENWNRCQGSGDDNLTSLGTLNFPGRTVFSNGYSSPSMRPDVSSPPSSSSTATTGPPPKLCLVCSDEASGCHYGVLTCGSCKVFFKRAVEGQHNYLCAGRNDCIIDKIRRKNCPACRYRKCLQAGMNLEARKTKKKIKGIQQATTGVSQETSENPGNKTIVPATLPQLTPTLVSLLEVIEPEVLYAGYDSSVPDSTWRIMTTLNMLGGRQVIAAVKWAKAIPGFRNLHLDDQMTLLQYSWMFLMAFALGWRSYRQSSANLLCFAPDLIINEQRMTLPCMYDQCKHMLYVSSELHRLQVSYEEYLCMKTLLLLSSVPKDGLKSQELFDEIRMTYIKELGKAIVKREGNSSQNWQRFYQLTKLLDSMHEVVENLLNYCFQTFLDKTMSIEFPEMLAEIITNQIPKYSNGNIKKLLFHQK
Chain of Transcriptional activator Myb (Homo sapiens) (P10242 whole entry, looked up): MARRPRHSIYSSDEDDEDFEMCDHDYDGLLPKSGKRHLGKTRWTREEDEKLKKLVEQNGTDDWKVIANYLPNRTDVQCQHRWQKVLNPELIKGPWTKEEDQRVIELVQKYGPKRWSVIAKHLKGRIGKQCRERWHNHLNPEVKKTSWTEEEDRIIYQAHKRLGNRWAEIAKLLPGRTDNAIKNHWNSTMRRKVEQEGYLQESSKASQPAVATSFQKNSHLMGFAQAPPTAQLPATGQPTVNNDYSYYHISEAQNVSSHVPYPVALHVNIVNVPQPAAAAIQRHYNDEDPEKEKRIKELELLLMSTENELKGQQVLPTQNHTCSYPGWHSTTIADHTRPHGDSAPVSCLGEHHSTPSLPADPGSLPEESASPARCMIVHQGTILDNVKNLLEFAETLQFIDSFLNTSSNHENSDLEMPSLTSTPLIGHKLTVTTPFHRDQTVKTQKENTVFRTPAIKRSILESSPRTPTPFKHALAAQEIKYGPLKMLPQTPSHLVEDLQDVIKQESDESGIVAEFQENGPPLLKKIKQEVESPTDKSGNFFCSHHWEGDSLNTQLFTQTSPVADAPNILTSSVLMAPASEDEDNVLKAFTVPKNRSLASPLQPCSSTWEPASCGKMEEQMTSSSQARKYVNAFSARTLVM
Chain of Oxysterols receptor LXR-alpha (Homo sapiens) (Q13133 whole entry, looked up, the tested form may be a part): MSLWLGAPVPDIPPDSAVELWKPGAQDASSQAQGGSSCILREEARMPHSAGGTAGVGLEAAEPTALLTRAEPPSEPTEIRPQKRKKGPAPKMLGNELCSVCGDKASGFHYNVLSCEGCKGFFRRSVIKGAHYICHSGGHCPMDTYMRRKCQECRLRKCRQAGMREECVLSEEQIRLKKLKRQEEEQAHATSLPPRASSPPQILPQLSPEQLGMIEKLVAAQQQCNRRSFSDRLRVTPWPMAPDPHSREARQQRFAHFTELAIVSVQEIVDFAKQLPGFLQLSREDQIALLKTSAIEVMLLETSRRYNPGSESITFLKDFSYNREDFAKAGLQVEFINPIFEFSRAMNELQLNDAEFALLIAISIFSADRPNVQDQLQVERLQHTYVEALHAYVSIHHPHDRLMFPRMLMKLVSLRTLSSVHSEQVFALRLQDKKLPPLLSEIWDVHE
Chain of Bile acid receptor (Homo sapiens) (Q96RI1 whole entry, looked up, the tested form may be a part): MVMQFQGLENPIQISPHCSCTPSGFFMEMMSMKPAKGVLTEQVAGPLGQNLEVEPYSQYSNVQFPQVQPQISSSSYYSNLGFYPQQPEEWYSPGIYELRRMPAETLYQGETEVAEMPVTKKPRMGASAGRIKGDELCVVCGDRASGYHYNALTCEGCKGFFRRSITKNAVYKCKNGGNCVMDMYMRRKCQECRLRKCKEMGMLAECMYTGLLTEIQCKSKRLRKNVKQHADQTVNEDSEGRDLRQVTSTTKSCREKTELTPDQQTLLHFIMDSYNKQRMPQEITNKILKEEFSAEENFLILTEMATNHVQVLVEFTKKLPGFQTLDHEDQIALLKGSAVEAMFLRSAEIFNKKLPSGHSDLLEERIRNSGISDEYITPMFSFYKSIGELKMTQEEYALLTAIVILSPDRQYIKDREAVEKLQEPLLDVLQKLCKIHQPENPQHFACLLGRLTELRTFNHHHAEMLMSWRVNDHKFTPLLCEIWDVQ
Chain of X-box-binding protein 1 (Homo sapiens) (P17861 whole entry, looked up, the tested form may be a part): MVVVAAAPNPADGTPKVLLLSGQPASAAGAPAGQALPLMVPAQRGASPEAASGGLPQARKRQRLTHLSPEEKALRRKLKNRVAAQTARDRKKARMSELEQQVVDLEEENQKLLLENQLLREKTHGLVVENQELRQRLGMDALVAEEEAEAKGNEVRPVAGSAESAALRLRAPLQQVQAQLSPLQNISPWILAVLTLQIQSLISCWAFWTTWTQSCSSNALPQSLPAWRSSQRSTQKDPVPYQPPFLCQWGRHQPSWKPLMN
Chain of Nuclear respiratory factor 1 (Homo sapiens) (Q16656 whole entry, looked up): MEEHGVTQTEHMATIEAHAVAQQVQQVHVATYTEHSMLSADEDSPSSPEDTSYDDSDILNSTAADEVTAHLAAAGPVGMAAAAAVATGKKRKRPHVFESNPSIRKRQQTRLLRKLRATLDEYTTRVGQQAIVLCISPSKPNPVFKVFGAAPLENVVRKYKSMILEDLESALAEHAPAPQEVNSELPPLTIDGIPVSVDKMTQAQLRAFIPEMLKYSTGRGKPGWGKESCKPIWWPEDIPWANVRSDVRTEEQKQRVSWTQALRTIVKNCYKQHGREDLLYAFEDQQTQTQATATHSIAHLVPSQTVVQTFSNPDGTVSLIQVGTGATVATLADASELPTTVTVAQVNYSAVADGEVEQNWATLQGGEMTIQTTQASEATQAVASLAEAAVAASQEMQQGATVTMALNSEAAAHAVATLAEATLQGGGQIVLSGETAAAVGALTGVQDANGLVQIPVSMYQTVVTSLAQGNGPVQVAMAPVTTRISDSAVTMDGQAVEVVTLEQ
Chain of Nuclear receptor subfamily 4 group A member 2 (Homo sapiens) (P43354 whole entry, looked up, the tested form may be a part): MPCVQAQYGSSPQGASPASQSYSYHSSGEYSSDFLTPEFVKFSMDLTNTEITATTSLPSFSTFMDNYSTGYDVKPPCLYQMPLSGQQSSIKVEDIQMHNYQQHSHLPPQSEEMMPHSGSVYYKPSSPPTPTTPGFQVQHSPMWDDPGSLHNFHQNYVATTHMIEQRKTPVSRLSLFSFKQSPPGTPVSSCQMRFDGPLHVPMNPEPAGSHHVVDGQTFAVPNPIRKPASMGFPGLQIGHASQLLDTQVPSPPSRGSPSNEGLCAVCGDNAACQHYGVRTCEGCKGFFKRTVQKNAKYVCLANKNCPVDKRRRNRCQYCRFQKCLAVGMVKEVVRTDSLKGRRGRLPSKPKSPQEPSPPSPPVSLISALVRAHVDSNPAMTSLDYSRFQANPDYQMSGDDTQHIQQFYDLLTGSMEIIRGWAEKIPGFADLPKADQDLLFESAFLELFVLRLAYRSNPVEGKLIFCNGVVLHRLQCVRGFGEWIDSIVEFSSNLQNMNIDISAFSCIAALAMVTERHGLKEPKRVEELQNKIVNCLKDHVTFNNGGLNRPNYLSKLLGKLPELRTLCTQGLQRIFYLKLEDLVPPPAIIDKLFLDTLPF
Chain of Oxysterols receptor LXR-beta (Homo sapiens) (P55055 whole entry, looked up, the tested form may be a part): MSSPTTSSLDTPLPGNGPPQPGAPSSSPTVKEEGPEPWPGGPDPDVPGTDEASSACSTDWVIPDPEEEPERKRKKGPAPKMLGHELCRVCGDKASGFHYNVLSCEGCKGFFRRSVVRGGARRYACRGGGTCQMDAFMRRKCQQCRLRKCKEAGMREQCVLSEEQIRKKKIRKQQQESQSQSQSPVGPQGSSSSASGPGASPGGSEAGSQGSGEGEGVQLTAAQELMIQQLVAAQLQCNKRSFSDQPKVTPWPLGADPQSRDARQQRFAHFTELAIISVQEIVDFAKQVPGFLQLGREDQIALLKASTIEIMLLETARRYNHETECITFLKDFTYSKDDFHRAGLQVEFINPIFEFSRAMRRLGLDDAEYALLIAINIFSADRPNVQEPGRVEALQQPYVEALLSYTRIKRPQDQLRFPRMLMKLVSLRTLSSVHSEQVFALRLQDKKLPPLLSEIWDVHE
Chain of Hepatocyte nuclear factor 4-alpha (Homo sapiens) (P41235 whole entry, looked up, the tested form may be a part): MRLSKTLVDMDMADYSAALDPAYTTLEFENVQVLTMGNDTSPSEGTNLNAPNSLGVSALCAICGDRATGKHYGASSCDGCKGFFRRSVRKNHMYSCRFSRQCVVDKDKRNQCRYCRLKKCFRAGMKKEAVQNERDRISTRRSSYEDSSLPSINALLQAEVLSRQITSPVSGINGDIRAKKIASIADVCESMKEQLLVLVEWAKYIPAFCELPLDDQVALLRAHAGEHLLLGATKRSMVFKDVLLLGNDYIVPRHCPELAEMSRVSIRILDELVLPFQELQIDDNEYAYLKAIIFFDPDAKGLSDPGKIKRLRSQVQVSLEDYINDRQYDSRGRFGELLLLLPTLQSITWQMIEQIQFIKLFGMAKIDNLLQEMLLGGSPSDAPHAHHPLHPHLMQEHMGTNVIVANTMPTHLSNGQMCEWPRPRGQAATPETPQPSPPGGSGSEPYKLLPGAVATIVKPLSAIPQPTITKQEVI

With `CC(=O)c1ccccn1`, the result in [1], in assay [2], in assay [3], in assay [4], in assay [5] and in assay [6] was inactive. The call in assay [7] and in [8] was inactive.
By AC50 is commonly meant the midpoint of the concentration-response curve, whichever way the signal moves. As for `CC(=O)Nc1ccc(C(=O)CCl)cc1`, the outcome in [1], in assay [2], in [9], in assay [5], in [6] and in assay [7] was inactive. Moreover, the compound was classed as inactive in assay [8]. For the same compound, the AC50 in [3] is 8.84 µM (active); in [4] it was 7.85 µM (active).
For `CCC1(c2ccccc2)C(=O)NCNC1=O`, the compound was called inactive in assay [1], in assay [2], in assay [3], in assay [4], in assay [10] and in assay [11]. For the same compound, the result in assay [12], in [9], in assay [5], in assay [13], in assay [7] and in [8] was inactive.
For `[Cl][Au]([Cl])[Cl]`, the compound was called inactive in assay [1], in assay [2], in [3], in assay [4], in assay [14] and in assay [11]. Moreover, the outcome in assay [15], in [12], in assay [9], in [5], in assay [13] and in [6] was inactive. In addition, in assay [7], the compound was called inactive. Further, the AC50 in assay [8] is 147 µM (active).
Take `CCC(Cl)C(Cl)C(Cl)CC(Cl)C(Cl)C(C)Cl` (stereo not given): the compound was called inactive in assay [1], in assay [4], in [10], in [15], in [12] and in [9]. In addition, the outcome in assay [5], in assay [13], in assay [6], in [7] and in assay [8] was inactive. For the same compound, the AC50 is 64.6 µM (active) in assay [2], 3.17 µM (active) in assay [3] and 11 µM (active) in assay [11].
`CC1(C)C2=CCCC(C)(C)[C@]23CC[C@H]1C3`: the call in assay [1], in [4], in assay [10], in assay [11], in assay [15] and in [12] was inactive. For the same compound, the compound was classed as inactive in assay [5], in [13], in [6], in assay [7] and in assay [8]. Moreover, the AC50 in assay [2] was 100 µM (active); in assay [3] it was 2 µM (active).
Consider `O=C1OC[C@H](Cc2cccc(O)c2)[C@H]1Cc1cccc(O)c1`, for which the compound was classed as inactive in assay [1], in assay [2], in [4], in assay [10], in [15] and in [12]. Moreover, the result in assay [9], in assay [5], in [6], in assay [7] and in assay [8] was inactive. In addition, the AC50 in assay [3] is 21.8 µM (active).
For the compound `CC(C)=CCCC(C)CCOC=O` (stereo not given), the compound was called inactive in assay [1], in assay [2], in [3], in [4], in [11] and in assay [9]. Moreover, the outcome in assay [5], in assay [13], in [6], in assay [7] and in assay [8] was inactive.
As to `O=Cc1ccccc1S(=O)(=O)O`, the compound was called inactive in assay [1], in [2], in assay [3], in assay [4], in assay [5] and in assay [6]. Moreover, the call in assay [7] and in assay [8] was inactive.
For the compound `CC(C)C(OC(=O)c1ccccc1)C(C)(C)COC(=O)c1ccccc1` (stereo not given), the compound was classed as inactive in assay [1], in assay [2], in assay [4], in assay [6], in assay [7] and in assay [8]. Besides, the AC50 in assay [3] was 1.52 µM (active); in [11] it was 20 µM (active).
For the compound `CS(C)=O`, the call in [1], in [2], in assay [3], in assay [4], in [10] and in assay [9] was inactive. Further, the call in [8] was inactive.
For the compound `COc1cc(C(C)C)ccc1C`, the compound was classed as inactive in [1], in [2], in assay [3], in [4], in assay [10] and in [11]. Also, the result in [5], in assay [7] and in [8] was inactive.

The record behind these values is PubChem BioAssay (EPA / NIEHS).
